# Measurements from the supplement of paper PMC10849652.
# Of roughly 7,900 targets only a part is listed; those with a hit were picked by preference. About 0.6% of all pairs of compound and target were hits. Unmarked numbers belong to inactive results.
# Experiments:
# Test in all cases: log2 fold change, soluble protein after heating vs DMSO (PISA); higher = thermal stabilisation; K562 cells, 10 uM, 30 min; active = over 0.2 and 3.5 SD of the protein, either way, in both replicates (recomputed)
# [1] = compound: CC[C@@H]1C(=O)N(C)c2cnc(Nc3ccc(C(=O)NC4CCN(C)CC4)cc3OC)nc2N1C1CCCC1
# In short: (§1)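 Values are thermal stability changes relative to control samples and are taken from duplicates. They are stated as log2 fold changes. Before quantification by TMTpro 16plex LC-MS/MS with equalised channel sums, K562 cells at 2×10^6 cells/mL were treated with 10 μM compound for 30 min, heated in aliquots for 3 min across 48°C-58°C, pooled, extracted in PBS with 0.5% NP-40 at 4°C, and centrifuged at 21,000xg for 90 min to give the soluble supernatant.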
# volasertib = compound: CC[C@@H]1C(=O)N(C)c2cnc(Nc3ccc(C(=O)N[C@H]4CC[C@H](N5CCN(CC6CC6)CC5)CC4)cc3OC)nc2N1C(C)C [volasertib]
# In short: as §1
# [2] = compound: CC[C@H](C)N1C=C(C2=C(C=C(C=C21)C3=CN=C(C=C3)N4CCNCC4)C(=O)NCC5=C(C=C(NC5=O)C)C)C
# In short: as §1
# epoxomicin = compound: CC[C@H](C)[C@@H](C(=O)N[C@@H]([C@@H](C)O)C(=O)N[C@@H](CC(C)C)C(=O)[C@]1(CO1)C)NC(=O)[C@H]([C@@H](C)CC)N(C)C(=O)C [epoxomicin]
# In short: as §1
# [3] = compound: CCn1c(C(=O)N(C2CC2)C2CC2)cc2c3c(ncn3C)c(Nc3cc(C)n(C)n3)nc21
# In short: as §1
# [4] = compound: CCn1cc(-c2ccnc3[nH]c(-c4cccc(CN(C)C)c4)cc23)c(-c2ccc(NC(=O)N(C)C)cc2)n1
# In short: as §1
# [5] = compound: CN(C)CC(=O)Nc1ccc2[nH]c(=O)c3ccccc3c2c1
# In short: as §1
# rosiglitazone = compound: CN(CCOC1=CC=C(C=C1)C[C@H]2C(=O)NC(=O)S2)C3=CC=CC=N3 (racemic) [rosiglitazone]
# In short: as §1
# [6] = compound: CN1C2=C(C3=C1C(=O)N(N=C3)CC4=CC(=CC=C4)N)SC(=C2)S(=O)C
# In short: as §1
# [7] = compound: CN1CCC(CNc2ccc3ncc(-c4cccc(OC(F)(F)F)c4)n3n2)CC1
# In short: as §1
# saracatinib = compound: CN1CCN(CCOc2cc(OC3CCOCC3)c3c(Nc4c(Cl)ccc5c4OCO5)ncnc3c2)CC1 [saracatinib]
# In short: as §1
# sotrastaurin = compound: CN1CCN(c2nc(C3=C(c4c[nH]c5ccccc45)C(=O)NC3=O)c3ccccc3n2)CC1 [sotrastaurin]
# In short: as §1
# alvocidib = compound: CN1CC[C@H](c2c(O)cc(O)c3c(=O)cc(-c4ccccc4Cl)oc23)[C@H](O)C1 [alvocidib]
# In short: as §1
# Tubastatin A = compound: CN1CCc2c(c3ccccc3n2Cc2ccc(C(=O)NO)cc2)C1 [Tubastatin A]
# In short: as §1
# [8] = compound: CNC(=O)C1=CC=CC=C1NC2=NC(=NC=C2Cl)NC3=C(C=C(C=C3)N4CCOCC4)OC
# In short: as §1
# defactinib = compound: CNC(=O)c1ccc(Nc2ncc(C(F)(F)F)c(NCc3nccnc3N(C)S(C)(=O)=O)n2)cc1 [defactinib]
# In short: as §1
# rucaparib = compound: CNCc1ccc(-c2[nH]c3cc(F)cc4c3c2CCNC4=O)cc1 [rucaparib]
# In short: as §1
# [9] = compound: CNc1nc(-c2ccc3c(N)n[nH]c3c2)cc(N2C[C@@H](C(=O)NC3CCCCC3)CC[C@H]2C)n1
# In short: as §1
# encorafenib = compound: COC(=O)N[C@@H](C)CNc1nccc(-c2cn(C(C)C)nc2-c2cc(Cl)cc(NS(C)(=O)=O)c2F)n1 [encorafenib]
# In short: as §1
# [10] = compound: COC(=O)[C@H](CCSC)NC(=O)C1=C(C=C(C=C1)NC[C@H](CS)N)C2=CC=CC=C2
# In short: as §1
# Sequence of UniProt Q13948 (Q13948 whole entry, looked up): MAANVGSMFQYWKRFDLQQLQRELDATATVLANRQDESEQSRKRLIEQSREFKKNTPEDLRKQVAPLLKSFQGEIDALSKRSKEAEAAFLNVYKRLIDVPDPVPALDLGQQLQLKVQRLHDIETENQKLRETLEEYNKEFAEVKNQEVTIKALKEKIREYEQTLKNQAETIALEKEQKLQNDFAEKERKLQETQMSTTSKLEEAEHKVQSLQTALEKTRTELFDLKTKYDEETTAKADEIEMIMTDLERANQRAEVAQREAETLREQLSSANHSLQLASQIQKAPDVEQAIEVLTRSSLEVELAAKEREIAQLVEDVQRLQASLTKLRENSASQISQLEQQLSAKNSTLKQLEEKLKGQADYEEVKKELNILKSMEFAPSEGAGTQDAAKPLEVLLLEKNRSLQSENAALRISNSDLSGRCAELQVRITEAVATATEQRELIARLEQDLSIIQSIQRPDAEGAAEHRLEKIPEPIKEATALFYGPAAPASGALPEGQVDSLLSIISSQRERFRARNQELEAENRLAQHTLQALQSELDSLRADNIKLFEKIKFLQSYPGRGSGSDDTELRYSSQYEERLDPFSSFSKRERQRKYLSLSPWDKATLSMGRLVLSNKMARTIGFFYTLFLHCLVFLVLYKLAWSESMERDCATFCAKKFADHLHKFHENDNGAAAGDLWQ
# Sequence of UniProt O15121 (O15121 whole entry, looked up): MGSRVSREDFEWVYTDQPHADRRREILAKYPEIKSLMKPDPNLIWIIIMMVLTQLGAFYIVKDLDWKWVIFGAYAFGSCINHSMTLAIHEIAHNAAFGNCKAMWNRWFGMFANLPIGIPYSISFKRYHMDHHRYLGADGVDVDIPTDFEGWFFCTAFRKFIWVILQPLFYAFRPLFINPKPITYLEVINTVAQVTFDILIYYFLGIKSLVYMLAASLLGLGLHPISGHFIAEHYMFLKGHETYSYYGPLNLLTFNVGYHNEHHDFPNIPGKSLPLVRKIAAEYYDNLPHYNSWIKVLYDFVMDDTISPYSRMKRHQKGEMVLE
# Sequence of UniProt P29692 (P29692 whole entry, looked up): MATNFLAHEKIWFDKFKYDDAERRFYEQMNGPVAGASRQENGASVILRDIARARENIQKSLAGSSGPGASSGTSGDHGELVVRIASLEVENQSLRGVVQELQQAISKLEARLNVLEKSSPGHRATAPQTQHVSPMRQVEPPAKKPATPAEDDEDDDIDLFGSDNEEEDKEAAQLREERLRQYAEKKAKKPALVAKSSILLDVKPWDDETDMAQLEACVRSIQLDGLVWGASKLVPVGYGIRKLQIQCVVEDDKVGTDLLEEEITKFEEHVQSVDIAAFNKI
# Sequence of UniProt O75071 (O75071 whole entry, looked up): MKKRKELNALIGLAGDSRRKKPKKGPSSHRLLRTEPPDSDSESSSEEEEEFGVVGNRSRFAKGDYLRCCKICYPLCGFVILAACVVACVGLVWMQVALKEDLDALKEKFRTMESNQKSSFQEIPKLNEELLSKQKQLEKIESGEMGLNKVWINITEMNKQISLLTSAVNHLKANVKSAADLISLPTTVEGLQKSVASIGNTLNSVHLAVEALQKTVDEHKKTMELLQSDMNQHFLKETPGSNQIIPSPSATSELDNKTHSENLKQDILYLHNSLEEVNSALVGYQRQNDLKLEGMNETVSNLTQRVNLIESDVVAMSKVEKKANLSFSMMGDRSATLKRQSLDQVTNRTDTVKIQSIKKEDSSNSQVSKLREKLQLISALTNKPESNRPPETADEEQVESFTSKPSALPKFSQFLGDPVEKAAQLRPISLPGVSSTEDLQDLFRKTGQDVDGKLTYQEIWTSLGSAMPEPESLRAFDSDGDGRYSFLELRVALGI
# Sequence of UniProt Q9NV70 (Q9NV70 whole entry, looked up): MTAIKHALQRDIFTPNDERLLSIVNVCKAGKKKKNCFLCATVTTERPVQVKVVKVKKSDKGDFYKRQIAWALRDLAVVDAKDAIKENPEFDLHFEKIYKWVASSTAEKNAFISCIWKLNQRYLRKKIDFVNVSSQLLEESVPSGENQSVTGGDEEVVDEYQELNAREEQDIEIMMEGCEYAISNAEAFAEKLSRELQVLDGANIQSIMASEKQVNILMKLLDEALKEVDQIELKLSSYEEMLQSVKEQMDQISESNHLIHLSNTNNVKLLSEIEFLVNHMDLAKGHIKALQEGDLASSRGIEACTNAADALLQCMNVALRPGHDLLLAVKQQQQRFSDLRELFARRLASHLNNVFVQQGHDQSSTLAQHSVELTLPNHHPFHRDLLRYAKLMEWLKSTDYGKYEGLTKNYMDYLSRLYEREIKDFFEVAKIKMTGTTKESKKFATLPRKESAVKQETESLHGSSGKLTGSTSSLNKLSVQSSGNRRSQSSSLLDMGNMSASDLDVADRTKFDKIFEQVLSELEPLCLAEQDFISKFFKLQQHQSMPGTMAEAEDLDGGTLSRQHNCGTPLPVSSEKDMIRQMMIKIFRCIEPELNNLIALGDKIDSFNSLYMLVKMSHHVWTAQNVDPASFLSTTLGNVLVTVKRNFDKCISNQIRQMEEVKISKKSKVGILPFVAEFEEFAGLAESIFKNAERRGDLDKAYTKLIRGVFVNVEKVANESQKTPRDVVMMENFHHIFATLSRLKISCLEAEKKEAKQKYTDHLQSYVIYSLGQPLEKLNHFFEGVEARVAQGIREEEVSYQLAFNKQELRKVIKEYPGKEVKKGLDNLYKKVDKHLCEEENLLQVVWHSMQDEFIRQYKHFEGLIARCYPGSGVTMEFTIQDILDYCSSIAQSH
# Sequence of UniProt Q9H2P9 (Q9H2P9 whole entry, looked up): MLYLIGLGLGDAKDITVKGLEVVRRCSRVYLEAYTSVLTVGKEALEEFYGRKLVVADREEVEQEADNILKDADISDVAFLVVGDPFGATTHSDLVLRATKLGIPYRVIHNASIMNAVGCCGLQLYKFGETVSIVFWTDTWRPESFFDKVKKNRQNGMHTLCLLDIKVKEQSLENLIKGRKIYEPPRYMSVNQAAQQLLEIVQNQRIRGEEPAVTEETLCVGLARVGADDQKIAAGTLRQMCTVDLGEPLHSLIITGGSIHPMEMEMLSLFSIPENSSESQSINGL
# Sequence of UniProt Q6V1X1 (Q6V1X1 whole entry, looked up): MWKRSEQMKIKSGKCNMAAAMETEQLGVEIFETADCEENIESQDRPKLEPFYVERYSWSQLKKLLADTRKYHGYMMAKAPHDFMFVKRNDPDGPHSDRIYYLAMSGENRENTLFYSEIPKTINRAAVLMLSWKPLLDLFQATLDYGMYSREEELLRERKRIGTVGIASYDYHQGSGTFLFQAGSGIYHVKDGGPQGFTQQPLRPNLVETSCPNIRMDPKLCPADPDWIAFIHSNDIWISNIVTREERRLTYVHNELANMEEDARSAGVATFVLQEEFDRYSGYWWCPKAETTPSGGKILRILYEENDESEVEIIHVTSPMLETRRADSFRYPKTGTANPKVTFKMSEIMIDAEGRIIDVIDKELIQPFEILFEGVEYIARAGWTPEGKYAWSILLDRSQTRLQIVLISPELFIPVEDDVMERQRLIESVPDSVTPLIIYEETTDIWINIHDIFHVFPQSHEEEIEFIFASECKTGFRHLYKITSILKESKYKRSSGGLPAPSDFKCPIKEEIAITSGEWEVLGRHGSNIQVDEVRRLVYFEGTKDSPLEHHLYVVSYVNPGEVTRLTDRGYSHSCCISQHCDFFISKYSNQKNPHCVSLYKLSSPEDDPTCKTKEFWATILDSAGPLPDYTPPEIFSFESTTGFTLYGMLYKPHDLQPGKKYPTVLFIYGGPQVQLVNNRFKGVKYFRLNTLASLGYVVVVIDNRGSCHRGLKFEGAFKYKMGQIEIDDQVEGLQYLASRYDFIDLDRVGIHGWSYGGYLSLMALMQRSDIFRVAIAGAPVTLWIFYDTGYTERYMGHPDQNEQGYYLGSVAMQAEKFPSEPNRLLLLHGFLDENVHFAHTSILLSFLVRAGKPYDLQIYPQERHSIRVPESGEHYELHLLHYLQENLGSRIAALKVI
# Sequence of UniProt P11182 (P11182 whole entry, looked up): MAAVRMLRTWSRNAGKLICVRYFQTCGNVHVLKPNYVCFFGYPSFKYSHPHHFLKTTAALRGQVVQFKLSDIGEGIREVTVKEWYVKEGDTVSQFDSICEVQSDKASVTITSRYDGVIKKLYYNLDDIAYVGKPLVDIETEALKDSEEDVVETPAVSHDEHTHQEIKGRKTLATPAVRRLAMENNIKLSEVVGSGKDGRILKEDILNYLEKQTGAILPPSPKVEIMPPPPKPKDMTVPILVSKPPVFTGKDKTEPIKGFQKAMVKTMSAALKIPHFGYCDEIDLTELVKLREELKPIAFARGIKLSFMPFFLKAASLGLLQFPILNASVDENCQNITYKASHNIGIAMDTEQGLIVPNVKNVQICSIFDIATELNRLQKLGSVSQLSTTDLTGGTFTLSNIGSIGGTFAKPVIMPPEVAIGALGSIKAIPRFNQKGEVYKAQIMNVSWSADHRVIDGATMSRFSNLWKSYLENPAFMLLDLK
# Sequence of UniProt Q9UK59 (Q9UK59 whole entry, looked up): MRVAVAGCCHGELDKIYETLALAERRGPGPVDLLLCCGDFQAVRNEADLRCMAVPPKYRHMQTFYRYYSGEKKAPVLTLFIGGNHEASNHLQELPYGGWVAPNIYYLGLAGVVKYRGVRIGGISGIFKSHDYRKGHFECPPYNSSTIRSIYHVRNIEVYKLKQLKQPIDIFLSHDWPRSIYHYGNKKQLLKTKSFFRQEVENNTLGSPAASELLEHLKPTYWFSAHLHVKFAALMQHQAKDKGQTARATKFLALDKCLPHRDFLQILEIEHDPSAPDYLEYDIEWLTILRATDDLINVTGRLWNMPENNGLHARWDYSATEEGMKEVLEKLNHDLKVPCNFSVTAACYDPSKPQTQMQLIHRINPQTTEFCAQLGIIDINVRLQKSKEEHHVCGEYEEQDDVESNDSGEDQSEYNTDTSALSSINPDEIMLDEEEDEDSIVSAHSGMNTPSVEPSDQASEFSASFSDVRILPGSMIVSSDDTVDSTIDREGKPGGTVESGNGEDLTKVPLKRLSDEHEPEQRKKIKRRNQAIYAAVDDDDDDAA
# Sequence of UniProt Q15369 (Q15369 whole entry, looked up): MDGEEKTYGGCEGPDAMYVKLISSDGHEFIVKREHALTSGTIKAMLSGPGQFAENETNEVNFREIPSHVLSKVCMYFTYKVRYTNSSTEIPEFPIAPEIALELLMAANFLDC
Target,log2 fold change [1],log2 fold change (volasertib),log2 fold change [2],log2 fold change (epoxomicin),log2 fold change [3],log2 fold change [4],log2 fold change [5],log2 fold change (rosiglitazone),log2 fold change [6],log2 fold change [7],log2 fold change (saracatinib),log2 fold change (sotrastaurin),log2 fold change (alvocidib),log2 fold change (Tubastatin A),log2 fold change [8],log2 fold change (defactinib),log2 fold change (rucaparib),log2 fold change [9],log2 fold change (encorafenib),log2 fold change [10]
DHX40 (UniProt Q8IX18),-0.006,-0.236,0.188,-0.037,-0.074,-0.013,0.026,0.166,-0.076,-0.029,0.069,-0.025,-0.052,0.053,-0.043,-0.163,0.087,0.013,0.068,-0.039
DBNL isoform 3 (UniProt Q9UJU6),-0.143,-0.367 (active),0.031,0.012,-0.046,0.007,0.011,0.095,-0.075,-0.109,0.04,-0.014,-0.07,0.009,0.01,-0.106,-0.1,-0.05,0.061,-0.004
EXOC1 (UniProt Q9NV70),-0.219,-0.44,0.077,-0.012,-0.081,0.023,0.084,0.115,0.1,-0.319,0.013,-0.249,-0.04,0.038,-0.002,-0.074,0.172,0.066,0.06,-0.081
DBT (UniProt P11182),0.068,0.009,-0.01,-0.022,-0.018,-0.001,-0.14,-0.025,0.015,0.045,-0.012,0.025,0.009,-0.072,0.048,0.071,0.089,-0.03,0.046,-0.013
DNTTIP2 (UniProt Q5QJE6),0.047,-0.002,0.031,-0.144,0.015,0.09,-0.028,-0.088,0.226,-0.028,-0.038,-0.104,-0.007,0.145,0.011,-0.131,0.171,0.03,0.067,0.121
DPP8 (UniProt Q6V1X1),0.143,0.007,-0.025,-0.045,0.019,0.002,-0.057,0.02,-0.047,-0.106,-0.002,0.175,0.024,0.003,-0.044,0.082,-0.572 (active),-0.021,0.026,0.058
DBR1 (UniProt Q9UK59),0.037,0,0.008,-0.018,-0.017,0.015,-0.019,-0.002,-0.034,0.015,0.048,0.019,-0.002,-0.012,-0.033,-0.012,-0.007,-0.004,-0.012,-0.011
EEF1D isoform 2 (UniProt P29692),-0.089,-0.336 (active),-0.001,0.008,-0.031,0.05,-0.022,0.019,0.015,-0.039,-0.04,-0.03,0,0.001,0.107,-0.011,0.053,0.017,0.078,-0.013
DEGS1 (UniProt O15121),0.061,-0.02,0.012,-0.037,-0.028,-0.168,0.068,-0.041,-0.1,0.019,0.088,-0.022,0.036,-0.521 (active),0.046,-0.18,0.002,0.029,0.002,0.106
DCAF6 isoform 3 (UniProt Q58WW2),0.077,0.05,-0.064,0.025,0.013,-0.03,-0.035,0.006,0.006,0.004,0.093,0.001,0.001,-0.05,-0.027,-0.012,-0.028,-0.051,0,0.034
CUX1 isoform 2 (UniProt Q13948),-0.055,-0.188,0,-0.002,-0.112,0.043,0.317,0.033,0.016,0.055,-0.065,-0.012,-0.07,0.006,0.03,-0.049,0.061,0.048,0.056,-0.062
CTNNB1 (UniProt P35222),0.2,-0.162,-0.116,0.887 (active),-0.027,-0.304,-0.151,0.124,-0.185,0.379,0.032,1.08 (active),0.037,0.148,-0.065,0.074,-0.145,-0.025,0.079,-0.015
EFCAB14 (UniProt O75071),-0.033,-0.089,-0.078,0.068,0.045,0.06,-0.018,-0.009,0.028,-0.178,-0.164,0.083,0.016,-0.029,-0.03,0.093,-0.059,0.031,0.044,-0.086
EIF4A1 (UniProt P60842),-0.106,-0.273 (active),0.079,0.001,0.001,-0.052,0.047,0.06,-0.046,-0.126,-0.029,-0.138,-0.088,0.049,-0.03,-0.116,0,0.012,0.071,-0.05
ELOC (UniProt Q15369),-0.009,-0.016,0.042,0.028,0.006,-0.087,0.108,0.011,-0.033,-0.014,0.008,0.01,-0.074,0.035,0.025,-0.033,-0.021,0,-0.021,-0.014
DPH5 isoform 5 (UniProt Q9H2P9),0.047,0.08,-0.022,0.049,-0.055,-0.018,-0.013,0.013,-0.115,0.034,-0.007,-0.017,-0.064,-0.022,0.07,0,-0.061,0,0.025,0.004
